Laboratory results: the supplement of paper PMC4206461

tested on: Pseudomonas aeruginosa PA14 wild type; assay: respiration area under curve with compound as sole nitrogen source, 24 h (OmniLog AUC (arbitrary units)); higher = more respiration / better utilisation as nitrogen source, active = 2000 or more
Procedure: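 Biolog Phenotype MicroArray plates PM6-PM8: each di/tripeptide is the sole nitrogen source (IF-0 medium with succinate/ferric citrate and dye mix A). Tetrazolium reduction was read in the OmniLog every 15 min for 24 h at 37°C and summarised as area under the respiration curve (arbitrary units). The paper counts values below 2000 as no respiration and above 8000 as solid respiration. Replicate datasets are averaged.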

Respiration area under curve, active:
CSCC[C@H](N)C(=O)N[C@@H](CC(=O)O)C(=O)O (plate: PM7) 4700
C[C@@H](O)[C@H](N)C(=O)N[C@@H](CCC(=O)O)C(=O)O (plate: PM7) 7240
N[C@@H](Cc1c[nH]c2ccccc12)C(=O)NCC(=O)O (plate: PM7) 3340
